Measurements from PubChem BioAssay (NCI).
About 83,000 compounds went through this panel and 20% of them were active in at least one assay; those are over-represented in the sample as a whole.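 The test compound was applied at a single concentration to cells in 96-well plates for 48 hours, and percent growth was recorded.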 Unmarked numbers belong to inactive results. Activity calls are given as the source filed them. How the source made its calls: active means growth percent below 10; inactive means the rest.

Tests used:
Experiment in all cases: NCI-60 one-dose screen, 48 h (100 = growth as untreated, 0 = no growth, -100 = all killed)
DU-145 prostate = details: 10 µM unless noted
K-562 leukemia = details: 10 µM unless noted
MALME-3M melanoma = details: 10 µM unless noted
MDA-MB-231 breast = details: 10 µM unless noted
RXF 393 renal = details: 10 µM unless noted
SF-268 CNS = details: 10 µM unless noted
SF-295 CNS = details: 10 µM unless noted
SF-539 CNS = details: 10 µM unless noted
UACC-257 melanoma = details: 10 µM
M14 melanoma = details: 10 µM unless noted
HCT-15 colon = details: 10 µM unless noted
HT29 colon = details: 10 µM unless noted
SNB-75 CNS = details: 10 µM unless noted
SNB-19 CNS = details: 10 µM unless noted
U251 CNS = details: 10 µM unless noted
PC-3 prostate = details: 10 µM unless noted
SK-MEL-5 melanoma = details: 10 µM unless noted
UACC-62 melanoma = details: 10 µM unless noted
LOX IMVI melanoma = details: 10 µM unless noted
SK-MEL-28 melanoma = details: 10 µM unless noted

Row | Compound | growth (DU-145 prostate) | growth (K-562 leukemia) | growth (MALME-3M melanoma) | growth (MDA-MB-231 breast) | growth (RXF 393 renal) | growth (SF-268 CNS) | growth (SF-295 CNS) | growth (SF-539 CNS) | growth (UACC-257 melanoma) | growth (M14 melanoma) | growth (HCT-15 colon) | growth (HT29 colon) | growth (SNB-75 CNS) | growth (SNB-19 CNS) | growth (U251 CNS) | growth (PC-3 prostate) | growth (SK-MEL-5 melanoma) | growth (UACC-62 melanoma) | growth (LOX IMVI melanoma) | growth (SK-MEL-28 melanoma)
1 | O=C(CCCn1c2c(sc3ccccc32)c(=O)n2nnc(-c3ccccc3)c12)NCCc1cnc[nH]1 | -100% (active) | 78.7% | -76.1% (active) | -47.2% (active) | -66.9% (active) | -48.9% (active) | -42.6% (active) | -97.3% (active) | -7.05% (active) | -80.6% (active) | -62.8% (active) | -100% (active) | -55.1% (active) | 27.3% | -83.2% (active) | -84.5% (active) | -67.1% (active) | -68.6% (active) | -49.8% (active) | -92% (active)
2 | CCOC(=O)C1=C(CSC(=S)N(C2CCCCC2)C2CCCCC2)N(C)C(=O)NC1c1ccccc1 (stereo not given) | 46.8% | 35.2% | 71.8% | 62.9% | 43.6% | 49% | 39.9% | 71.6% | 61.4% | 56.9% | 39.6% | 22% | 71.8% | 49.2% | 39.5% | 21.6% | 14.7% | 46.1% | 33% | 75.8%
3 | COc1ccc(-n2cnc3c(sc4ncc(Cl)cc43)c2=O)cc1 | 83.6% | 87.9% | 88.2% | 113% | 106% | 65.8% | 44.2% | 91.6% | 90.8% | 105% | 101% | 79.3% | 90.3% | 108% | 74.7% | 83.1% | 99.1% | 109% | 58% | 102%
4 | Nc1c(C(=O)Nc2cccc(C(F)(F)F)c2)sc2nc3c(cc12)CCCCC3 | 44.1% | 36.9% | -20.4% (active) | -29.5% (active) | -20.7% (active) | 25.8% | 11.7% | -63.3% (active) | 18.6% | 49.6% | 50.5% | 20.6% | -38.2% (active) | 44.8% | -57% (active) | 53% | 0.77% (active) | 12.8% | 8.87% (active) | 20.8%
5 | CCOC(=O)CC(C#N)(CC(=O)OCC)C(=O)OCC | 113% | 111% | 127% | 101% | 99.6% | 111% | 101% | 107% | 73.9% | 102% | 99.4% | 125% | 89.7% | 111% | 94.8% | 89.2% | 98% | 97.7% | 103% | 98%
6 | O=C(N/N=C/c1c(Cl)cccc1Cl)c1ccccc1Nc1ccnc(C(F)(F)F)c1 | 109% | 78.4% | 81% | 73.8% | 49.3% | 73.2% | 72.9% | 86.6% | 60.4% | 71.6% | 64.8% | 90.9% | 62.8% | 68.3% | 67.7% | 51% | 41.2% | 55.6% | 62.3% | 84.2%
7 | C=CCOc1cccc(/C=C/C(=O)c2sc(Nc3cccnc3)nc2C)c1 | 38.4% | 28.9% | 94.6% | 95.4% | 83.5% | 81.7% | 88.5% | 76.7% | 97.2% | 71.2% | 33.5% | 16.8% | 2.22% (active) | 57.7% | 50.7% | 44.6% | 74.9% | 59.9% | 32.9% | 87.1%
